The values below come from PubChem BioAssay (NCATS).

Values joined by “and” are separate entries in the source; they are usually repeats but may differ in a detail not shown here. Equal entries are not always repeated. Records with an inconclusive call do not appear. A number with no mark means an inactive call. Active and inactive are the calls of the source. The call rests on the fitted dose curve; in most records, active means well fitted cell-killing curve with a large enough effect; inconclusive means small, poorly fitted or top-dose-only effect, or effect the other way; inactive means no such curve, though single readings can be large or run the other way.
Potency means the concentration at half of the fitted maximal effect.

The nature of this assay: Viability qHTS for spleen associated tyrosine kinase inhibitor (SYKi) drug resistant MV4-11 cells (AID 1963824). Further: nearly all actives have a fitted effect of over 35% in size. The conditions noted are these: SYKi-resistant MV4-11 viability, CellTiter-Glo, 72 h; series mostly up to 45 µM; viability, % of control: at the top concentration. A digest of the protocol:
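SYK inhibitor-resistant MV4-11 AML cells, 500 per well, added to predispensed compounds and incubated 72 hr at 37 C, 5% CO2. Viability measured by CellTiter-Glo luminescence after 10 min at room temperature.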
(In general: qHTS replaces the single test concentration by a dilution series.)
For `C[C@H](CN(C)C)Oc1nc(Nc2cc3cccc(Cl)c3cn2)cnc1C#N`, the Potency was 411 nM (active) and 934 nM (active). `CCC1Nc2cc(Cl)c(S(N)(=O)=O)cc2S(=O)(=O)N1` (stereo not drawn): the “viability, % of control” value is 79.8%. With `Cc1cc2c(C(C)C)c(O)c(O)c(C=O)c2c(O)c1-c1c(C)cc2c(C(C)C)c(O)c(O)c(C=O)c2c1O`, the Potency was 4.68 µM (active). Still for that read-out and setting: the same measure for `COc1ccc(CCN2CCC(Nc3nc4ccccc4n3Cc3ccc(F)cc3)CC2)cc1`: 8.41 µM (active). Still for that read-out and setting: the same measure for `COC1CCC(N2C(=O)CNc3ncc(-c4ccc(C(C)(C)O)nc4)nc32)CC1` (stereo not drawn): 4.17 µM (active). For `CC(=O)N1CCC[C@H]1C(=O)N[C@@H](Cc1cnc[nH]1)C(=O)N[C@@H](CO)C(=O)N[C@@H](CS)C(=O)N[C@@H](CC(N)=O)C(N)=O`, the “viability, % of control” value was 91.3%. Consider `CN1CCN(c2ccc3nc(-c4c(N)c5c(F)cccc5[nH]c4=O)[nH]c3c2)CC1`, for which the Potency is 16.4 nM (active) and 18.6 nM (active).

Take `OC1(c2ccc(Cl)c(C(F)(F)F)c2)CCN(CCCC(c2ccc(F)cc2)c2ccc(F)cc2)CC1`: the Potency was 2.99 µM (active) and 3.26 µM (active). For the molecule `CN1CCCN=C1/C=C/c1cccs1`, the “viability, % of control” value was 81.1%.

For `CCCCCCCCCCCCCCCC[N+](C)(C)CCN(Cc1ccc(OC)cc1)c1ncccn1`, the Potency was 2.11 µM (active). The same measure, in the same setting: the same measure for `COc1ccc(S(=O)(=O)N(CCO)c2ccccc2CN(C)C/C=C/c2ccc(Cl)cc2)cc1`: 4.68 µM (active); for `COc1ccc(-c2c(C)nn3c(NCCN4CCOCC4)cc(C)nc23)cc1OC`: 9.2 µM (active). For `CCN1CCN(Cc2ccc(Nc3ncc(F)c(-c4cc(F)c5nc(C)n(C(C)C)c5c4)n3)nc2)CC1`, the Potency was 366 nM (active) and 417 nM (active).
